Test results taken from PubChem BioAssay (NCATS).
Inconclusive results are not listed. The source made the active and inactive calls. Unless noted, calls come from the whole dose curve; as a rule, active = well fitted curve in the direction sought with a large enough effect; inconclusive = small, poorly fitted or top-dose-only effect, or another doubt; inactive = no such curve, though single readings can be large; an effect the other way counts as inactive or inconclusive.

Columns and labels:
[1] = molecular target: ATP-dependent 6-phosphofructokinase (Trypanosoma brucei brucei) (UniProt O15648); assay: qHTS Assay to Find Inhibitors of T. brucei phosphofructokinase: hit validation (AID 492961);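 note: luminescence reports ADP formed as PFK phosphorylates fructose-6-phosphate with ATP; % is set by controls: 0 for no effect and ±100 for the full control effect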
Outline: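 Compounds titrated; %activity normalized to 0x and 1x enzyme controls, curve-fitted. Readout: ADP-Glo luminescence after 45 min room-temperature reaction of 1.25 nM PFK, 0.1 mM ATP, 0.5 mM F6P, pH 8.0.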

[2] = molecular target: Ubiquitin carboxyl-terminal hydrolase 1 (Homo sapiens) (UniProt O94782); assay: Inhibitors of USP1/UAF1: Pilot qHTS (AID 504865);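 note: rhodamine fluorescence freed from ubiquitin-rhodamine substrate followed over time; top concentration of the series differs between compounds; % is set by controls: 0 for no effect and ±100 for the full control effect; nearly all actives have a fitted effect of over 35% in size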
Outline: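 1nM USP1/UAF1 + cpd, 15 min RT; start w/ Ub-Rho 150nM final; kinetic FL 480/540 nm, 6 reads q60 s. Buffer 50mM HEPES pH 7.8, 0.5mM EDTA, 1mM TCEP, 0.01% Tween-20, 0.1 mg/ml BSA.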

[3] = molecular target: Luciferin 4-monooxygenase (Photinus pyralis) (UniProt P08659); assay: Biochemical firefly luciferase enzyme assay for NPC (AID 624030);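 note: purified P. pyralis luciferase at 10 nM with luciferin and ATP substrate; 0% = DMSO and -100% = full luciferase inhibition by PTC124 control; nearly all actives have a fitted effect of over 70% in size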
Outline: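 Purified P. pyralis luciferase at 10 nM in 50 mM Tris Acetate (final), luminescence read within 5 minutes of enzyme addition to compounds. Activity normalised to PTC124 versus DMSO; concentration-response curves classed by r2, magnitude and activity.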

[4] = S16 Schwann cell viability assay (CellTiter-Glo assay) (AID 624031);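 note: cellular ATP luminescence as a viability measure; plate controls were DMSO-treated cells for no effect and cell-free wells for full effect; nearly all actives have a fitted effect of over 70% in size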
Outline: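 Untransfected S16 rat Schwann cells; compound 24 h, 37 °C/5% CO2; CellTiter-Glo ATP luminescence. % activity vs no-cell wells and DMSO controls (0%); concentration-effect curves classed by r2, response magnitude, activity.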

[5] = S16 Schwann cell PMP22 intronic element beta-lactamase assay (AID 624044; calls by dose curve;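 note: 0% = DMSO and -100% = potassium clavulanate positive control; nearly all actives have a fitted effect of over 15% in size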)
Outline: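 Rat S16 Schwann cells with beta-Lac driven by a PMP22 intronic element, compound-treated 24 h at 37 °C. LiveBLAzer FRET B/G read: 460 nm normalized to potassium clavulanate vs DMSO; 535 nm FRET as viability; concentration-effect curves classified.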

[6] = system: Zika virus NS2B-NS3 protease; assay: Primary screen GU AMC qHTS for Zika virus inhibitors (AID 1347154);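 note: 0% = no-inhibitor control and -100% = no-enzyme control; nearly all actives have a fitted effect of over 70% in size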
Outline: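 Unlinked Zika NS2B hydrophilic domain–NS3 protease complex at 25 nM in 10 mM Tris-HCl pH 8.0, 0.01% Tween 20, with an AMC peptide substrate. Fluorescence change (340/450 nm) over 15 min at room temperature, normalized to controls, fitted to 4-parameter Hill.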

[7] = Primary qHTS for small molecule stabilizers of the endoplasmic reticulum resident proteome: Secreted ER Calcium Modulated Protein (SERCaMP) assay (AID 1508630); note: % is set by controls: 0 for no effect and ±100 for the full control effect
Outline: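 GLuc-SERCaMP-expressing SH-SY5Y cells, pretreated 16 h with compound, are challenged with thapsigargin to empty ER calcium stores; after 4 h, coelenterazine is added directly to the medium and luminescence is imaged.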

[8] = qHTS profiling for inhibitors of Plasmodium falciparum proliferation (AID 504749);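 note: 0% = DMSO vehicle and full inhibition = artemisinin control; nearly all actives have a fitted effect of over 60% in size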; details: P. falciparum in erythrocytes, SYBR Green DNA, 72 h, at 28.7 µM (top of the series)
Outline: (§1)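 Readout was DNA-dye fluorescence from lysed cultures, ex 485/em 535 nm. Parasitized red cells had grown 72 h with compound; data scaled between 0.29 uM artemisinin and DMSO wells and corrected using vehicle-only plates.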

3D7 = assay: as above; details: P. falciparum in erythrocytes, SYBR Green DNA, 72 h; series mostly up to 28.7 µM
Outline: as §1

7G8 = assay: as above; details: P. falciparum in erythrocytes, SYBR Green DNA, 72 h; series mostly up to 28.7 µM
Outline: as §1

AA1029 = assay: as above; details: P. falciparum in erythrocytes, SYBR Green DNA, 72 h; series mostly up to 28.7 µM
Outline: as §1

AS120 = assay: as above; details: P. falciparum in erythrocytes, SYBR Green DNA, 72 h; series mostly up to 28.7 µM
Outline: as §1

ATS189 = assay: as above; details: P. falciparum in erythrocytes, SYBR Green DNA, 72 h; series mostly up to 28.7 µM
Outline: as §1

ATS95 = assay: as above; details: P. falciparum in erythrocytes, SYBR Green DNA, 72 h; series mostly up to 28.7 µM
Outline: as §1

C2A = assay: as above; details: P. falciparum in erythrocytes, SYBR Green DNA, 72 h; series mostly up to 28.7 µM
Outline: as §1

CP185 = assay: as above; details: P. falciparum in erythrocytes, SYBR Green DNA, 72 h; series mostly up to 28.7 µM
Outline: as §1

CP191 = assay: as above; details: P. falciparum in erythrocytes, SYBR Green DNA, 72 h; series mostly up to 28.7 µM
Outline: as §1

CP194 = assay: as above; details: P. falciparum in erythrocytes, SYBR Green DNA, 72 h; series mostly up to 28.7 µM
Outline: as §1

CP201 = assay: as above; details: P. falciparum in erythrocytes, SYBR Green DNA, 72 h; series mostly up to 28.7 µM
Outline: as §1

CP203 = assay: as above; details: P. falciparum in erythrocytes, SYBR Green DNA, 72 h; series mostly up to 28.7 µM
Outline: as §1

CP211 = assay: as above; details: P. falciparum in erythrocytes, SYBR Green DNA, 72 h; series mostly up to 28.7 µM
Outline: as §1

CP215 = assay: as above; details: P. falciparum in erythrocytes, SYBR Green DNA, 72 h; series mostly up to 28.7 µM
Outline: as §1

CP217 = assay: as above; details: P. falciparum in erythrocytes, SYBR Green DNA, 72 h; series mostly up to 28.7 µM
Outline: as §1

CP237 = assay: as above; details: P. falciparum in erythrocytes, SYBR Green DNA, 72 h; series mostly up to 28.7 µM
Outline: as §1

CP238 = assay: as above; details: P. falciparum in erythrocytes, SYBR Green DNA, 72 h; series mostly up to 28.7 µM
Outline: as §1

CP247 = assay: as above; details: P. falciparum in erythrocytes, SYBR Green DNA, 72 h; series mostly up to 28.7 µM
Outline: as §1

CP250 = assay: as above; details: P. falciparum in erythrocytes, SYBR Green DNA, 72 h; series mostly up to 28.7 µM
Outline: as §1

CP252 = assay: as above; details: P. falciparum in erythrocytes, SYBR Green DNA, 72 h; series mostly up to 28.7 µM
Outline: as §1

CP256 = assay: as above; details: P. falciparum in erythrocytes, SYBR Green DNA, 72 h; series mostly up to 28.7 µM
Outline: as §1

CP260 = assay: as above; details: P. falciparum in erythrocytes, SYBR Green DNA, 72 h; series mostly up to 28.7 µM
Outline: as §1

CP262 = assay: as above; details: P. falciparum in erythrocytes, SYBR Green DNA, 72 h; series mostly up to 28.7 µM
Outline: as §1

CP265 = assay: as above; details: P. falciparum in erythrocytes, SYBR Green DNA, 72 h; series mostly up to 28.7 µM
Outline: as §1

CP266 = assay: as above; details: P. falciparum in erythrocytes, SYBR Green DNA, 72 h; series mostly up to 28.7 µM
Outline: as §1

CP268 = assay: as above; details: P. falciparum in erythrocytes, SYBR Green DNA, 72 h; series mostly up to 28.7 µM
Outline: as §1

CP269 = assay: as above; details: P. falciparum in erythrocytes, SYBR Green DNA, 72 h; series mostly up to 28.7 µM
Outline: as §1

CP286 = assay: as above; details: P. falciparum in erythrocytes, SYBR Green DNA, 72 h; series mostly up to 28.7 µM
Outline: as §1

CP291 = assay: as above; details: P. falciparum in erythrocytes, SYBR Green DNA, 72 h; series mostly up to 28.7 µM
Outline: as §1

CP305 = assay: as above; details: P. falciparum in erythrocytes, SYBR Green DNA, 72 h; series mostly up to 28.7 µM
Outline: as §1

CP315 = assay: as above; details: P. falciparum in erythrocytes, SYBR Green DNA, 72 h; series mostly up to 28.7 µM
Outline: as §1

CP325 = assay: as above; details: P. falciparum in erythrocytes, SYBR Green DNA, 72 h; series mostly up to 28.7 µM
Outline: as §1

CP329 = assay: as above; details: P. falciparum in erythrocytes, SYBR Green DNA, 72 h; series mostly up to 28.7 µM
Outline: as §1

CP335 = assay: as above; details: P. falciparum in erythrocytes, SYBR Green DNA, 72 h; series mostly up to 28.7 µM
Outline: as §1

DFO2036 = assay: as above; details: P. falciparum in erythrocytes, SYBR Green DNA, 72 h; series mostly up to 28.7 µM
Outline: as §1

DIV14 = assay: as above; details: P. falciparum in erythrocytes, SYBR Green DNA, 72 h; series mostly up to 28.7 µM
Outline: as §1

DIV17 = assay: as above; details: P. falciparum in erythrocytes, SYBR Green DNA, 72 h; series mostly up to 28.7 µM
Outline: as §1

DIV30 = assay: as above; details: P. falciparum in erythrocytes, SYBR Green DNA, 72 h; series mostly up to 28.7 µM
Outline: as §1

Dd2 = assay: as above; details: P. falciparum in erythrocytes, SYBR Green DNA, 72 h; series mostly up to 28.7 µM
Outline: as §1

ECU = assay: as above; details: P. falciparum in erythrocytes, SYBR Green DNA, 72 h; series mostly up to 28.7 µM
Outline: as §1

FAB9 = assay: as above; details: P. falciparum in erythrocytes, SYBR Green DNA, 72 h; series mostly up to 28.7 µM
Outline: as §1

GB4 = assay: as above; details: P. falciparum in erythrocytes, SYBR Green DNA, 72 h; series mostly up to 28.7 µM
Outline: as §1

HB3 = assay: as above; details: P. falciparum in erythrocytes, SYBR Green DNA, 72 h; series mostly up to 28.7 µM
Outline: as §1

ICS = assay: as above; details: P. falciparum in erythrocytes, SYBR Green DNA, 72 h; series mostly up to 28.7 µM
Outline: as §1

JCK = assay: as above; details: P. falciparum in erythrocytes, SYBR Green DNA, 72 h; series mostly up to 28.7 µM
Outline: as §1

N140 = assay: as above; details: P. falciparum in erythrocytes, SYBR Green DNA, 72 h; series mostly up to 28.7 µM
Outline: as §1

P93_24 = assay: as above; details: P. falciparum in erythrocytes, SYBR Green DNA, 72 h; series mostly up to 28.7 µM
Outline: as §1

P94_40 = assay: as above; details: P. falciparum in erythrocytes, SYBR Green DNA, 72 h; series mostly up to 28.7 µM
Outline: as §1

PAD = assay: as above; details: P. falciparum in erythrocytes, SYBR Green DNA, 72 h; series mostly up to 28.7 µM
Outline: as §1

PC15 = assay: as above; details: P. falciparum in erythrocytes, SYBR Green DNA, 72 h; series mostly up to 28.7 µM
Outline: as §1

PC26 = assay: as above; details: P. falciparum in erythrocytes, SYBR Green DNA, 72 h; series mostly up to 28.7 µM
Outline: as §1

PC49 = assay: as above; details: P. falciparum in erythrocytes, SYBR Green DNA, 72 h; series mostly up to 28.7 µM
Outline: as §1

SC27B = assay: as above; details: P. falciparum in erythrocytes, SYBR Green DNA, 72 h; series mostly up to 28.7 µM
Outline: as §1

TAB109 = assay: as above; details: P. falciparum in erythrocytes, SYBR Green DNA, 72 h; series mostly up to 28.7 µM
Outline: as §1

TAB113 = assay: as above; details: P. falciparum in erythrocytes, SYBR Green DNA, 72 h; series mostly up to 28.7 µM
Outline: as §1

TAB165 = assay: as above; details: P. falciparum in erythrocytes, SYBR Green DNA, 72 h; series mostly up to 28.7 µM
Outline: as §1

W2 = assay: as above; details: P. falciparum in erythrocytes, SYBR Green DNA, 72 h; series mostly up to 28.7 µM
Outline: as §1

Sequence of ATP-dependent 6-phosphofructokinase (Trypanosoma brucei brucei) (O15648 whole entry, looked up): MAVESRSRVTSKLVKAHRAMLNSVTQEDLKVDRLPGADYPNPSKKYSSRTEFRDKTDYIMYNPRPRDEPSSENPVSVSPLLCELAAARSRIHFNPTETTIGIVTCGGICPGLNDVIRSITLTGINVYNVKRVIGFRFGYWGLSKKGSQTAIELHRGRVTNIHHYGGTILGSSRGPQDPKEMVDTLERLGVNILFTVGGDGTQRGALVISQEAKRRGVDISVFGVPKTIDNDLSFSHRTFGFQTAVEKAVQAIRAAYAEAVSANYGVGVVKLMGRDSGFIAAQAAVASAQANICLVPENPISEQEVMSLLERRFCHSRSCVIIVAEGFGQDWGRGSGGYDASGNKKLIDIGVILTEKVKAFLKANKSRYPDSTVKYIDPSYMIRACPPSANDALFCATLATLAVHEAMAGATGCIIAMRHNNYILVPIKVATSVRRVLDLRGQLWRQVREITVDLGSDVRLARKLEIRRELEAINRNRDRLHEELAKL
Sequence of Luciferin 4-monooxygenase (Photinus pyralis) (P08659 whole entry, looked up): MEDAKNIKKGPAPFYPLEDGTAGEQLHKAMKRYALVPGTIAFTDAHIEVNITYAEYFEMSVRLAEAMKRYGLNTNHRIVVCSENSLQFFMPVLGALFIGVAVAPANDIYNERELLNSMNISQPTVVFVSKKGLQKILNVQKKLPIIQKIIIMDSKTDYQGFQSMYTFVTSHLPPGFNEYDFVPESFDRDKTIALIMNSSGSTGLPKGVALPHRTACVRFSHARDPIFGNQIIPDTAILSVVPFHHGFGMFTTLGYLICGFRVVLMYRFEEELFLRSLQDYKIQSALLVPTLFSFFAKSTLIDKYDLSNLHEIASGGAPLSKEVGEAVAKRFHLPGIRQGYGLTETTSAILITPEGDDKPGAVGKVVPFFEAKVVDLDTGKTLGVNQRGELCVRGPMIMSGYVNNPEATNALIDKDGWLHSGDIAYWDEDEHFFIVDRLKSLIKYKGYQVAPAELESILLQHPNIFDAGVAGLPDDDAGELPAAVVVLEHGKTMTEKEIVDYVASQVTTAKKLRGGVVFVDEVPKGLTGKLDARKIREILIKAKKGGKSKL
Sequence of Ubiquitin carboxyl-terminal hydrolase 1 (Homo sapiens) (O94782 whole entry, looked up): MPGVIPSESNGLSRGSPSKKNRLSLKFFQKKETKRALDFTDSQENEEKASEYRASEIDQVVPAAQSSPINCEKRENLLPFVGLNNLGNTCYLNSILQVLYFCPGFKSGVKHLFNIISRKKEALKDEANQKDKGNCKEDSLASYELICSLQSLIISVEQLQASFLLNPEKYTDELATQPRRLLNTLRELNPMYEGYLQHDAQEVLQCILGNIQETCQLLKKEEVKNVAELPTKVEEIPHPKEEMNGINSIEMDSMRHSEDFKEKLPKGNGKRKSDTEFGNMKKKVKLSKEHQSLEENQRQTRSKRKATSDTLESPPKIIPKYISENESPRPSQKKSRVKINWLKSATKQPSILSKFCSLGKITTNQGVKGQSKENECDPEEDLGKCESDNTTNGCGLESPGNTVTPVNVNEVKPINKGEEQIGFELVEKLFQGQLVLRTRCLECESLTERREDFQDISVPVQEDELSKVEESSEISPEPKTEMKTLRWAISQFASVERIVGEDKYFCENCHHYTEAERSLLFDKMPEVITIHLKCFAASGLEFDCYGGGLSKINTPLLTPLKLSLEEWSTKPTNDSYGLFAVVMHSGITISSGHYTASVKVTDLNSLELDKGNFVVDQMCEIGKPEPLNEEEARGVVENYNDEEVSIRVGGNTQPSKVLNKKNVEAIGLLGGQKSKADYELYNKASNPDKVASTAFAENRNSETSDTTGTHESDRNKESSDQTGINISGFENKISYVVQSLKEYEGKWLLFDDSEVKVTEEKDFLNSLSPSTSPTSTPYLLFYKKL

C/C=C1\C2C=C(C)CC1(N)c1ccc(=O)[nH]c1C2 (stereo unspecified)
inactive: outcome [1] | Potency [2] | Potency [3] | outcome [4] | Potency [5] | Potency [6] | Potency [7] | activity, negative = inhibition ([8]; parasite line A) -3.71% | activity, negative = inhibition ([8]; parasite line B) 0.727% | Potency (3D7) | Potency (7G8) | Potency (AA1029) | Potency (AS120) | Potency (ATS189) | Potency (ATS95) | Potency (C2A) | Potency (CP185) | Potency (CP191) | Potency (CP194) | Potency (CP201) | Potency (CP203) | Potency (CP211) | Potency (CP215) | Potency (CP217) | Potency (CP237) | Potency (CP238) | Potency (CP247) | Potency (CP250) | Potency (CP252) | Potency (CP256) | Potency (CP260) | Potency (CP262) | Potency (CP265) | Potency (CP266) | Potency (CP268) | Potency (CP269) | Potency (CP286) | Potency (CP291) | Potency (CP305) | Potency (CP315) | Potency (CP325) | Potency (CP329) | Potency (CP335) | Potency (DFO2036) | Potency (DIV14) | Potency (DIV17) | Potency (DIV30) | Potency (Dd2) | Potency (ECU) | Potency (FAB9) | Potency (GB4) | Potency (HB3) | Potency (ICS) | Potency (JCK) | Potency (N140) | Potency (P93_24) | Potency (P94_40) | Potency (PAD) | Potency (PC15) | Potency (PC26) | Potency (PC49) | Potency (SC27B) | Potency (TAB109) | Potency (TAB113) | Potency (TAB165) | Potency (W2)
